Measurements as given in PubChem BioAssay (EPA / NIEHS).
Records with an inconclusive call do not appear. Activity calls are given as the source filed them. The calls were made as follows, unless noted: active = hit-call score of the fitted dose curve at least 0.9, where 1 is the maximum; inactive = score below 0.9.

Experiment: CCTE_Mundy_HCI_Cortical_Synap_Neur_Matur_SynapseCount: CCTE's Synaptogenesis and Neurite Maturation Assay in rat cortical cells for Synapse Count, Mundy Lab (AID 2284218)
Outline: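 Read-out: synapse number per neuron, automated high-content imaging of fixed cells immunostained for MAP2 and synaptophysin plus Hoechst nuclei. Rat primary cortical cultures, AraC at DIV 5, chemical dosing DIV 7–12. Positive-direction fit relative to DMSO.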
For `C[n+]1ccc(-c2cc[n+](C)cc2)cc1`, the AC50 was 1.01 µM (active). For `CCOP(=S)(OCC)SCS(=O)C(C)(C)C` (stereo unspecified), the outcome was “inactive”. For `O=C(O)CNCP(=O)(O)O`, the outcome was “inactive”. For `C#CCN(C)[C@H](C)Cc1ccccc1`, the outcome was “inactive”. In the case of `Cn1nc(C(F)(F)F)c(CS(=O)(=O)C2=NOC(C)(C)C2)c1OC(F)F`, the outcome is reported as “inactive”. In the case of `CC1(C)C(C=C(Cl)c2ccc(Cl)cc2)C1C(=O)OC(C#N)c1ccc(F)c(Oc2ccccc2)c1` (stereo unspecified), the AC50 is reported as 75.2 µM (active). In the case of `CCOP(=O)(Oc1cnc(C(C)(C)C)nc1)OC(C)C` (stereo unspecified), the outcome is reported as “inactive”. For `CC1(C)[C@H](C=C(Cl)Cl)[C@H]1C(=O)OCc1c(F)c(F)cc(F)c1F`, the AC50 was 9.74 µM (active). In the case of `CC(=O)[O-].CC(=O)[O-].O.O.O.[Pb+2]`, the outcome is reported as “inactive”. With `CC1(C)C(C=C(Cl)Cl)C1C(=O)O[C@H](C#N)c1cccc(Oc2ccccc2)c1` (stereo partly specified) the AC50 was 10.9 µM (active). With `CCOP(=O)(OCC)OC(Cl)C(Cl)(Cl)Cl` (stereo unspecified) the outcome was “inactive”. In the case of `CCOP(=O)(OCC)SCSC(C)(C)C`, the outcome is reported as “inactive”. In the case of `CC1(C)[C@@H](C=C(Cl)Cl)[C@@H]1C(=O)O[C@@H](C#N)c1ccc(F)c(Oc2ccccc2)c1`, the outcome is reported as “inactive”. For `COP(=O)(OC)SCN1C(=O)c2ccccc2C1=O`, the outcome was “inactive”. With `CC(=O)[O-].[Tl+]` the AC50 was 31.9 µM (active).

Experiment: CCTE_Mundy_HCI_hN2_NOG_NeuriteCount: CCTE's Neurite Outgrowth Assay in human hN2 cells for Neurite Count, Mundy Lab (AID 2284219; active = hit-call score of the fitted dose curve at least 0.9, where 1 is the maximum)
Outline: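 In this morphology assay, hNP1-derived neurons received test chemical 2 h post-plating and were fixed two days later in warm paraformaldehyde/sucrose containing Hoechst 33342. Neurites, labelled by rabbit anti-βIII-tubulin (1:800) and Alexa Fluor-488 (1:500), were counted automatically.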
In the case of `C[n+]1ccc(-c2cc[n+](C)cc2)cc1`, the outcome is reported as “inactive”. With `O=C(O)CNCP(=O)(O)O` the outcome was “inactive”. For `CC(=O)[O-].CC(=O)[O-].O.O.O.[Pb+2]`, the AC50 was 2.19 µM (active).

Experiment: CCTE_Mundy_HCI_hN2_NOG_NeuriteLength: CCTE's Neurite Outgrowth Assay in human hN2 cells for Neurite Length, Mundy Lab (AID 2284220; active = hit-call score of the fitted dose curve at least 0.9, where 1 is the maximum)
Outline: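 Read-out is neurite length from high-content imaging of βIII-tubulin/Alexa Fluor-488-labelled neurons, referenced to DMSO controls.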
For `C[n+]1ccc(-c2cc[n+](C)cc2)cc1`, the outcome was “inactive”. In the case of `O=C(O)CNCP(=O)(O)O`, the outcome is reported as “inactive”. For `CC(=O)[O-].CC(=O)[O-].O.O.O.[Pb+2]`, the AC50 was 2.07 µM (active).

Experiment: CCTE_Mundy_HCI_Cortical_Synap_Neur_Matur_NeuriteCount: CCTE's Synaptogenesis and Neurite Maturation Assay in rat cortical cells for Neurite Count, Mundy Lab (AID 2284222);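 as to outcome: exposure from day 7 to day 12 in vitro with readout at day 12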
Outline: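 In this multiplexed morphology readout, rat primary cortical neurons are fixed at DIV 12 following dosing at DIV 7 and stained for MAP2, synaptophysin and nuclei. High-content image analysis yields neurite count.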
In the case of `C[n+]1ccc(-c2cc[n+](C)cc2)cc1`, the AC50 is reported as 1.21 µM (active). With `CCOP(=S)(OCC)SCS(=O)C(C)(C)C` (stereo unspecified) the outcome was “inactive”. With `C#CCN(C)[C@H](C)Cc1ccccc1` the outcome was “inactive”. With `Cn1nc(C(F)(F)F)c(CS(=O)(=O)C2=NOC(C)(C)C2)c1OC(F)F` the outcome was “inactive”. With `CC1(C)C(C=C(Cl)c2ccc(Cl)cc2)C1C(=O)OC(C#N)c1ccc(F)c(Oc2ccccc2)c1` (stereo unspecified) the outcome was “inactive”. For `CCOP(=O)(Oc1cnc(C(C)(C)C)nc1)OC(C)C` (stereo unspecified), the outcome was “inactive”. With `CC1(C)[C@H](C=C(Cl)Cl)[C@H]1C(=O)OCc1c(F)c(F)cc(F)c1F` the AC50 was 11.9 µM (active). In the case of `CC1(C)C(C=C(Cl)Cl)C1C(=O)O[C@H](C#N)c1cccc(Oc2ccccc2)c1` (stereo partly specified), the AC50 is reported as 12.3 µM (active). In the case of `CCOP(=O)(OCC)OC(Cl)C(Cl)(Cl)Cl` (stereo unspecified), the outcome is reported as “inactive”. With `CCOP(=O)(OCC)SCSC(C)(C)C` the outcome was “inactive”. For `CC1(C)[C@@H](C=C(Cl)Cl)[C@@H]1C(=O)O[C@@H](C#N)c1ccc(F)c(Oc2ccccc2)c1`, the outcome was “inactive”. For `COP(=O)(OC)SCN1C(=O)c2ccccc2C1=O`, the outcome was “inactive”. For `CC(=O)[O-].[Tl+]`, the AC50 was 25.3 µM (active).

Experiment: CCTE_Mundy_HCI_Cortical_Synap_Neur_Matur_CellBodySpotCount: CCTE's Synaptogenesis and Neurite Maturation Assay in rat cortical cells for Cell Body Spot Count, Mundy Lab (AID 2284223)
Outline: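 Rat primary cortical cultures received AraC at DIV 5 to arrest glia, were dosed with chemical at DIV 7 with media change, and were fixed at DIV 12 (288.33 h). Synaptophysin puncta on MAP2-positive cell bodies per neuron were counted by high-content imaging versus DMSO.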
With `C[n+]1ccc(-c2cc[n+](C)cc2)cc1` the AC50 was 14.4 µM (active). In the case of `CCOP(=S)(OCC)SCS(=O)C(C)(C)C` (stereo unspecified), the outcome is reported as “inactive”. For `O=C(O)CNCP(=O)(O)O`, the outcome was “inactive”. With `C#CCN(C)[C@H](C)Cc1ccccc1` the outcome was “inactive”. With `Cn1nc(C(F)(F)F)c(CS(=O)(=O)C2=NOC(C)(C)C2)c1OC(F)F` the outcome was “inactive”. With `CC1(C)C(C=C(Cl)c2ccc(Cl)cc2)C1C(=O)OC(C#N)c1ccc(F)c(Oc2ccccc2)c1` (stereo unspecified) the outcome was “inactive”. In the case of `CCOP(=O)(Oc1cnc(C(C)(C)C)nc1)OC(C)C` (stereo unspecified), the outcome is reported as “inactive”. For `CC1(C)[C@H](C=C(Cl)Cl)[C@H]1C(=O)OCc1c(F)c(F)cc(F)c1F`, the AC50 was 12.8 µM (active). With `CC(=O)[O-].CC(=O)[O-].O.O.O.[Pb+2]` the outcome was “inactive”. In the case of `CC1(C)C(C=C(Cl)Cl)C1C(=O)O[C@H](C#N)c1cccc(Oc2ccccc2)c1` (stereo partly specified), the AC50 is reported as 12 µM (active). In the case of `CCOP(=O)(OCC)OC(Cl)C(Cl)(Cl)Cl` (stereo unspecified), the outcome is reported as “inactive”. With `CCOP(=O)(OCC)SCSC(C)(C)C` the outcome was “inactive”. For `CC1(C)[C@@H](C=C(Cl)Cl)[C@@H]1C(=O)O[C@@H](C#N)c1ccc(F)c(Oc2ccccc2)c1`, the outcome was “inactive”. For `COP(=O)(OC)SCN1C(=O)c2ccccc2C1=O`, the outcome was “inactive”. In the case of `CC(=O)[O-].[Tl+]`, the AC50 is reported as 30.1 µM (active).

Experiment: UKN4_HCS_LUHMES_cell_viability: Viability Assessment in the University of Konstanz (UKN) Leist Lab Neurite Outgrowth Assay in human LUHMES cells (UKN4) (AID 2284232)
Outline: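 Day-2 differentiated LUHMES, 30000 cells/well, dosed ~30 min–2 h post-seeding; 24 h treatment incl. staining; Hoechst H-33342 + calcein-AM at 23.5 h; HCS imaging; DMSO-normalized, bidirectional fit.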
For `C[n+]1ccc(-c2cc[n+](C)cc2)cc1`, the outcome was “inactive”. In the case of `C/C(=C/C=C/[C@@H](C)C(=O)O)[C@H]1CN[C@H](C(=O)O)[C@H]1CC(=O)O`, the outcome is reported as “inactive”. For `CP(=O)(O)CCC(N)C(=O)O` (stereo unspecified), the outcome was “inactive”. With `[O-][Cl+3]([O-])([O-])O` the outcome was “inactive”. For `C[n+]1ccc(-c2ccccc2)cc1`, the outcome was “inactive”. With `CC(=O)[O-].CC(=O)[O-].O.O.O.[Pb+2]` the outcome was “inactive”.

Experiment: UKN2_HCS_IMR90_cell_viability: Viability Assessment in the University of Konstanz (UKN) Leist Lab Neural Crest Cell Migration Assay in human induced IMR90 Pluripotent Stem Cells (UKN2) (AID 2284233);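 also: cells exposed to compound for 24 h after a 24 h migration phase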
Outline: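 Viability read as calcein-AM fluorescence by high-content imaging, Hoechst co-stain, 30 min. Human iPSC (IMR90) neural crest cells had migrated 24 h into stopper-defined gaps before 24 h chemical exposure. Fitted bidirectionally relative to DMSO.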
In the case of `C[n+]1ccc(-c2cc[n+](C)cc2)cc1`, the outcome is reported as “inactive”. For `C/C(=C/C=C/[C@@H](C)C(=O)O)[C@H]1CN[C@H](C(=O)O)[C@H]1CC(=O)O`, the outcome was “inactive”. In the case of `CP(=O)(O)CCC(N)C(=O)O` (stereo unspecified), the outcome is reported as “inactive”. With `[O-][Cl+3]([O-])([O-])O` the outcome was “inactive”. With `CCOP(=S)(OCC)SCS(=O)C(C)(C)C` (stereo unspecified) the outcome was “inactive”. With `C[n+]1ccc(-c2ccccc2)cc1` the outcome was “inactive”. For `Cn1nc(C(F)(F)F)c(CS(=O)(=O)C2=NOC(C)(C)C2)c1OC(F)F`, the outcome was “inactive”. With `CC1(C)C(C=C(Cl)c2ccc(Cl)cc2)C1C(=O)OC(C#N)c1ccc(F)c(Oc2ccccc2)c1` (stereo unspecified) the outcome was “inactive”. For `CCOP(=O)(Oc1cnc(C(C)(C)C)nc1)OC(C)C` (stereo unspecified), the outcome was “inactive”. For `CC1(C)[C@H](C=C(Cl)Cl)[C@H]1C(=O)OCc1c(F)c(F)cc(F)c1F`, the outcome was “inactive”. With `CC(=O)[O-].CC(=O)[O-].O.O.O.[Pb+2]` the outcome was “inactive”. In the case of `CC1(C)C(C=C(Cl)Cl)C1C(=O)O[C@H](C#N)c1cccc(Oc2ccccc2)c1` (stereo partly specified), the outcome is reported as “inactive”. For `CCOP(=O)(OCC)OC(Cl)C(Cl)(Cl)Cl` (stereo unspecified), the outcome was “inactive”. In the case of `CCOP(=O)(OCC)SCSC(C)(C)C`, the outcome is reported as “inactive”. With `COP(=O)(OC)SCN1C(=O)c2ccccc2C1=O` the outcome was “inactive”. In the case of `CC(=O)[O-].[Tl+]`, the AC50 is reported as 90 µM (active).
